According to PubChem BioAssay AID1159580 (chemical genetic matrix, 2015):
In all, about 5,500 compounds went through this assay and about 2,000 (36%) were called active. Another 18% or so got no clear call; they are omitted. Cut-off read from the data, not from the text of the source: active = normalized growth mostly below about 0.91 (no sharp cut-off); inconclusive = no clear call, values can overlap the other calls; inactive = mostly above about 0.92. This is one part of the list.

Assay: chemical genetic growth profiling, strain panel (AID 1159580);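 note: tested at 20 µM; growth read once vehicle control cultures reached saturation at 30 °C; 1 = growth at the plate median or of vehicle wells; lower values mean less growth of the strain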
Settings: growth OD
[1] = S. cerevisiae deletion strains, locus YHR030C, strain SLT2, hits give low values
[2] = S. cerevisiae deletion strains, locus YHR079C, strain IRE1, hits give low values
[3] = S. cerevisiae deletion strains, locus YJL095W, strain BCK1, hits give low values
[4] = S. cerevisiae deletion strains, locus YJR066W, strain TOR1, hits give low values
[5] = S. cerevisiae deletion strains, locus YLR113W, strain HOG1, hits give low values
[6] = S. cerevisiae deletion strains, locus YNL183C, strain NPR1, hits give low values
[7] = S. cerevisiae deletion strains, locus YOR231W, strain MKK1, hits give low values
[8] = S. cerevisiae deletion strains, locus YPL256C, strain CLN2, hits give low values
[9] = S. cerevisiae deletion strains, locus YDL101C, strain DUN1, hits give low values

Measured: normalized growth

CC(O)Cn1cnc2c1c(=O)n(C)c(=O)n2C (stereo not drawn)
inactive: [1] 1.05 | [2] 1.07 | [3] 1.05 | [4] 0.991 | [5] 1.04 | [6] 1 | [7] 1.03 | [8] 1.04

COc1cc(NC(=O)Nc2ccc(OC(F)(F)F)cc2)cc(C(F)(F)F)c1
inactive: S. cerevisiae deletion strains, locus YAL013W, strain DEP1, hits give low values 0.987 | S. cerevisiae deletion strains, locus YBR229C, strain ROT2, hits give low values 0.987 | [9] 0.997 | S. cerevisiae deletion strains, locus YDL134C, strain PPH21, hits give low values 1.01 | S. cerevisiae deletion strains, locus YDR150W, strain NUM1, hits give low values 0.971 | S. cerevisiae deletion strains, locus YEL061C, strain CIN8, hits give low values 0.961 | S. cerevisiae deletion strains, locus YGR078C, strain PAC10, hits give low values 0.984 | [1] 0.895 | S. cerevisiae deletion strains, locus YHR087W, strain rtc3, hits give low values 0.984 | S. cerevisiae deletion strains, locus YJL187C, strain SWE1, hits give low values 1.01 | S. cerevisiae deletion strains, locus YJR043C, strain POL32, hits give low values 0.999 | S. cerevisiae deletion strains, locus YJR075W, strain HOC1, hits give low values 1 | S. cerevisiae deletion strains, locus YLR039C, strain RIC1, hits give low values 0.895 | S. cerevisiae deletion strains, locus YLR058C, strain SHM2 (second series), hits give low values 1 | S. cerevisiae deletion strains, locus YLR085C, strain ARP6, hits give low values 0.951 | S. cerevisiae deletion strains, locus YLR262C, strain YPT6, hits give low values 0.968 | S. cerevisiae deletion strains, locus YML094W, strain GIM5, hits give low values 0.919 | S. cerevisiae deletion strains, locus YMR219W, strain ESC1, hits give low values 1.02 | S. cerevisiae deletion strains, locus YMR263W, strain SAP30, hits give low values 0.991 | S. cerevisiae deletion strains, locus YMR307W, strain GAS1, hits give low values 0.864 | S. cerevisiae deletion strains, locus YNL153C, strain GIM3, hits give low values 0.987 | S. cerevisiae deletion strains, locus YNL298W, strain CLA4 (second series), hits give low values 0.923 | S. cerevisiae deletion strains, locus YNL322C, strain KRE1, hits give low values 1.01 | S. cerevisiae deletion strains, locus YNR030W, strain Alg12, hits give low values 0.935 | S. cerevisiae deletion strains, locus YOL006C, strain TOP1, hits give low values 0.996 | S. cerevisiae deletion strains, locus YPL055C, strain LGE1, hits give low values 0.928 | S. cerevisiae deletion strains, locus YPL241C, strain CIN2, hits give low values 0.893 | S. cerevisiae deletion strains, locus YPR135W, strain CTF4, hits give low values 1 | S. cerevisiae strains, strain wild type, hits give low values 1.01

O=C(Nc1ccc(OC(F)(F)F)cc1)Nc1cncc(C(F)(F)F)c1
active: [1] 0.822 | [5] 0.739 | [8] 0.763
inactive: S. cerevisiae deletion strains, locus YAR019C, strain CDC15, hits give low values 0.987 | S. cerevisiae deletion strains, locus YBL105C, strain PKC1, hits give low values 0.995 | S. cerevisiae deletion strains, locus YBR135W, strain CKS1, hits give low values 0.989 | S. cerevisiae deletion strains, locus YBR136W, strain MEC1, hits give low values 0.994 | S. cerevisiae deletion strains, locus YBR160W, strain CDC28, hits give low values 0.993 | S. cerevisiae deletion strains, locus YDL017W, strain CDC7, hits give low values 0.995 | S. cerevisiae deletion strains, locus YDL028C, strain MPS1, hits give low values 0.991 | [9] 1.01 | S. cerevisiae deletion strains, locus YDL108W, strain KIN28, hits give low values 0.988 | S. cerevisiae deletion strains, locus YDL132W, strain cdc53, hits give low values 0.995 | S. cerevisiae deletion strains, locus YDL214C, strain PRR2, hits give low values 0.913 | S. cerevisiae deletion strains, locus YDR052C, strain DBF4, hits give low values 0.989 | S. cerevisiae deletion strains, locus YDR054C, strain cdc34, hits give low values 0.996 | S. cerevisiae deletion strains, locus YDR226W, strain ADK1, hits give low values 0.991 | S. cerevisiae deletion strains, locus YDR477W, strain SNF1, hits give low values 0.943 | S. cerevisiae deletion strains, locus YER123W, strain YCK3, hits give low values 0.884 | S. cerevisiae deletion strains, locus YER133W, strain GLC7, hits give low values 0.93 | S. cerevisiae deletion strains, locus YFL009W, strain cdc4, hits give low values 0.982 | S. cerevisiae deletion strains, locus YFL029C, strain CAK1, hits give low values 0.991 | S. cerevisiae deletion strains, locus YFR003C, strain YPI1, hits give low values 0.999 | S. cerevisiae deletion strains, locus YFR019W, strain FAB1, hits give low values 0.911 | S. cerevisiae deletion strains, locus YFR028C, strain CDC14, hits give low values 0.986 | S. cerevisiae deletion strains, locus YGR040W, strain KSS1, hits give low values 0.941 | S. cerevisiae deletion strains, locus YGR052W, strain FMP48, hits give low values 0.929 | S. cerevisiae deletion strains, locus YGR092W, strain DBF2, hits give low values 0.919 | [2] 0.824 | S. cerevisiae deletion strains, locus YHR082C, strain KSP1, hits give low values 0.968 | S. cerevisiae deletion strains, locus YHR205W, strain SCH9, hits give low values 0.888 | S. cerevisiae deletion strains, locus YIL147C, strain SLN1, hits give low values 0.996 | [3] 0.877 | S. cerevisiae deletion strains, locus YJL128C, strain PBS2, hits give low values 0.951 | S. cerevisiae deletion strains, locus YJL157C, strain FAR1, hits give low values 0.923 | S. cerevisiae deletion strains, locus YJR016C, strain ILV3, hits give low values 0.994 | S. cerevisiae deletion strains, locus YJR066W, strain TOR1 (second series), hits give low values 0.88 | [4] 0.942 | S. cerevisiae deletion strains, locus YKL048C, strain ELM1, hits give low values 0.964 | S. cerevisiae deletion strains, locus YKL067W, strain YNK1, hits give low values 0.916 | S. cerevisiae deletion strains, locus YKL101W, strain HSL1, hits give low values 0.905 | S. cerevisiae deletion strains, locus YKL193C, strain SDS22, hits give low values 0.996 | S. cerevisiae deletion strains, locus YKL203C, strain TOR2, hits give low values 0.964 | S. cerevisiae deletion strains, locus YLR133W, strain CKI1, hits give low values 0.91 | S. cerevisiae deletion strains, locus YLR403W, strain SFP1, hits give low values 0.945 | S. cerevisiae deletion strains, locus YML070W, strain DAK1, hits give low values 0.89 | S. cerevisiae deletion strains, locus YMR001C, strain CDC5, hits give low values 0.998 | S. cerevisiae deletion strains, locus YMR205C, strain PFK2 (second series), hits give low values 0.927 | S. cerevisiae deletion strains, locus YMR277W, strain FCP1, hits give low values 0.992 | S. cerevisiae deletion strains, locus YNL006W, strain LST8, hits give low values 0.99 | S. cerevisiae deletion strains, locus YNL020C, strain ARK1, hits give low values 0.914 | S. cerevisiae deletion strains, locus YNL161W, strain CBK1, hits give low values 0.971 | [6] 0.915 | S. cerevisiae deletion strains, locus YNL207W, strain RIO2, hits give low values 0.985 | S. cerevisiae deletion strains, locus YNL222W, strain SSU72, hits give low values 0.994 | S. cerevisiae deletion strains, locus YNL307C, strain MCK1 (second series), hits give low values 0.886 | S. cerevisiae deletion strains, locus YOL078W, strain AVO1, hits give low values 0.993 | S. cerevisiae deletion strains, locus YOL136C, strain PFK27, hits give low values 0.882 | S. cerevisiae deletion strains, locus YOR061W, strain CKA2, hits give low values 0.952 | S. cerevisiae deletion strains, locus YOR119C, strain RIO1, hits give low values 0.995 | [7] 0.865 | S. cerevisiae deletion strains, locus YOR329C, strain SCD5, hits give low values 0.994 | S. cerevisiae deletion strains, locus YPL031C, strain PHO85, hits give low values 0.921 | S. cerevisiae deletion strains, locus YPL153C, strain RAD53, hits give low values 0.928 | S. cerevisiae deletion strains, locus YPL204W, strain HRR25, hits give low values 0.892 | S. cerevisiae deletion strains, locus YPL209C, strain IPL1, hits give low values 0.998 | S. cerevisiae deletion strains, locus YPR025C, strain CCL1, hits give low values 0.994 | S. cerevisiae deletion strains, locus YPR106W, strain ISR1, hits give low values 0.982 | S. cerevisiae deletion strains, locus YPR111W, strain DBF20, hits give low values 0.969 | S. cerevisiae deletion strains, strain NNK1, hits give low values 0.978 | S. cerevisiae deletion strains, strain TSCII, hits give low values 0.983
